The structures appear in SMILES notation. Records with an inconclusive call do not appear. A number with no mark means an inactive call. Calls of active or inactive are those of the source. Calls come from the whole dose curve; as a rule, active = well fitted activation curve with a large enough effect; inconclusive = small, poorly fitted or top-dose-only effect; inactive = no such curve, though single readings can be large or run the other way.
Potency is the fitted concentration of half-maximal effect.

A short description of one assay: Activators of T cell receptors: Hit Validation. For activation: 0% is about no effect. The following applies: primary human leukocytes, cytokine release by HTRF, 48 h. The source says:
Normally activation of naive T cells requires two signals. 1. A signal through the T cell receptor (TCR) which provides antigen specificity to the response. 2. Signals through co-stimulatory molecules, which are necessary for proliferation, survival and cytokine production. In the absence of co-stimulatory signals T cells are not effectively activated, and may even be rendered anergic or unresponsive to subsequent signaling. This lack of costimulation has been shown in multiple model systems to be a major factor in the limited strength and effectiveness of anti-tumor T cell responses. The goal of this project is to identify small molecule compounds that will stimulate T cell activation in the presence of TCR signaling but in the absence of co-stimulatory signals, thereby allowing activation of naive T cells in the absence of co-stimulation. Identification of such compounds would have clear experimental and clinical applications in instances where desirable antigen-specific immune responses are not generated due to a lack of co-stimulation, for example in the generation of anti-tumor responses.
In collaboration between the National Cancer Institute and NIH Chemical Genomics Center, a high-throughput amenable screen was developed to discover small molecules that co-stimulate and activate human T cell receptors. The screen will be carried out using a novel homogeneous time resolved fluorescence energy transfer (HTRF) assay to measure production of the cytokine IL-2 by activated T cells and will be tested against the NIH Molecular Libraries Small Molecule Repository (MLSMR). This is the same assay tested against the hits identified in the primary screen.
NIH Chemical Genomics Center [NCGC]
NIH Molecular Libraries Probe Centers Network [MLPCN]
Assay Submitter (PI): Richard Hodes, National Cancer Institute, NIH
Primary human leukocytes are incubated with a-CD3 beads and compounds for 48 hr. The amount of secreted IL-2 is then assayed with a HTRF IL-2 kit. The presence of IL-2 cytokine captures the detection reagents and brings the a-IL-2-K and a-IL-2-d2 into close proximity. Upon excitation with 320nm light, the europium cryptate is capable of transferring energy to acceptor molecules within close proximity, resulting in acceptor molecule emission at 665nm.
In general terms: Time-resolved FRET reads energy transfer from a long-lived donor to a nearby acceptor.
Regarding `CN(C)c1ccc(/C=C/c2cc[n+](C)c3ccccc23)cc1`, the Potency was 7.91 µM (active).
The same measure, in the same setting: to `C=C(C)[C@@]12OC3(c4ccccc4)O[C@@H]1C1[C@@H]4O[C@]4(CO)[C@@H](O)[C@]4(O)C(=O)C(C)=C[C@H]4[C@@]1(O3)[C@H](C)[C@H]2OC(=O)/C=C/C=C/c1ccccc1` (stereo not given in full) belongs 0.002 µM (active).

Still in this assay, the particulars now being: primary human leukocytes, cytokine release by HTRF, 48 h; TCR-stimulated with anti-CD3 beads.
Take `CN(C)c1ccc(/C=C/c2cc[n+](C)c3ccccc23)cc1`: the Potency was 6.28 µM (active).

The assay is the same for the next values; noted with them: primary human leukocytes, cytokine release by HTRF, 48 h; at 46.1 µM (top of the series).
Turning to `COc1ccc(N/N=C/c2c(O)n(-c3ccc(C)c(C)c3)c(=O)[nH]c2=O)cc1`, the activation is 11.6%.
On to `COc1ccc(/C=C/C(=O)c2c(O)n(CCC3=CCCCC3)c(=O)[nH]c2=O)cc1`, for which the activation is 2.49%.
Same read-out and setting: to `CCC(C)n1c(O)c(C=NC(C)c2ccccc2)c(=O)[nH]c1=S` (stereo not given) belongs 6.34%; to `C#C[C@]1(O)CC[C@H]2[C@@H]3CCC4=CC(=O)CC[C@]4(C)[C@H]3CC[C@@]21C`, -6.05%.

Still in this assay, the particulars now being: primary human leukocytes, cytokine release by HTRF, 48 h; at 46.1 µM (top of the series); TCR-stimulated with anti-CD3 beads.
For the compound `CC(C)[C@]12CC(=O)[C@H](C)[C@H]1C2`, the activation is -2.87%.
Turning to `Nc1cc(Cl)cc(Cl)c1`, the activation was -3.76%.
Same read-out and setting: to `Cc1ccc(OC(F)F)c(N2C(=O)C3C4CCC(O4)C3C2=O)c1` (stereo not given) belongs -0.91%.

The values are drawn from PubChem BioAssay AID624298 (National Center for Advancing Translational Sciences (NCATS), 2012).
